# Measured values as given in PubChem BioAssay AID1035475 (Broad Institute, 2014).
# Measured potencies and affinities stand elsewhere. Inconclusive results are not listed. Calls of active or inactive are those of the source.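 Rule for the calls: active = fluorescent signal drops by 40% or more, counted as a hit; inconclusive = no clear call, values can overlap the other calls; inactive = the rest, including any activity in the opposite direction.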
# Test: blockers of FN fibrillogenesis by fibroblasts – AH1F cells, Alexa488-FN fluorescence, cherry-picks, dose response (AID 1035475);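 note: AH1F fibroblasts incorporating labeled fibronectin into their extracellular matrix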
smiles,measurement,value
C=C1C(=O)O[C@@H]2C[C@@H](C)[C@@H]3C=CC(=O)[C@@]3(C)[C@@H](O)[C@H]12,outcome,inactive
